Growth data for 9 compounds are collected here from PubChem BioAssay (NCI).

This is part of a sample that, as a whole, favours compounds with a hit. Of some 83,000 tested, about 20% had one in any assay.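 Testing used 96-well plates and a 48-hour single-concentration exposure. Example: -40 means 40% of the starting cells died.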 Values without a mark were called inactive. Calls of active or inactive are those of the source. How the source made its calls: active means growth percent below 10; inactive means the rest.

Among the test systems are SR leukemia; RPMI-8226 leukemia; OVCAR-8 ovarian; OVCAR-5 ovarian; OVCAR-4 ovarian; SK-OV-3 ovarian; IGROV1 ovarian; OVCAR-3 ovarian; HS 578T breast; NCI/ADR-RES ovarian; T-47D breast; BT-549 breast; MDA-MB-435 melanoma; SW-620 colon; HCT-116 colon; KM12 colon; MCF7 breast; HCC-2998 colon.
What all share (experiment): NCI-60 one-dose screen, 48 h (100 = growth as untreated, 0 = no growth, -100 = all killed)
What all share (details): 10 µM unless noted

For `CN(C)CCCn1c2c(c3ncccc3c1=O)C(=O)c1ccccc1-2`, the growth in the assay on SR leukemia was 15.2%; with RPMI-8226 leukemia it was 38.2%; in the assay with OVCAR-8 ovarian it was 31.3%; with OVCAR-5 ovarian, 46.5%; with OVCAR-4 ovarian, 61.8%; in the assay with SK-OV-3 ovarian, 69.6%. In addition, the growth in the assay on IGROV1 ovarian was 43.8%; in the assay with OVCAR-3 ovarian, 57.4%; in the assay on HS 578T breast, 75.8%; in the assay with NCI/ADR-RES ovarian, 42.7%; with T-47D breast, 47.8%; with BT-549 breast, 67.3%. Further, the growth in the assay on MDA-MB-435 melanoma was 64%; with SW-620 colon it was 24%; in the assay with HCT-116 colon, 11.2%; in the assay on KM12 colon, 40.9%.
In the case of `C[C@H](NC(=O)[C@@H](C)N)[C@H](Oc1ccc2c(cnn2-c2ccc(F)cc2)c1)c1ccc2c(c1)OCCO2`, the growth is -41.9% (active) in the assay with SR leukemia; 20.7% with RPMI-8226 leukemia; 57.8% with OVCAR-8 ovarian; 64.7% in the assay with OVCAR-5 ovarian; 60.7% in the assay on OVCAR-4 ovarian; 49.2% in the assay with SK-OV-3 ovarian. In addition, the growth in the assay with OVCAR-3 ovarian was 55.8%; with HS 578T breast it was 64.8%; with NCI/ADR-RES ovarian it was 57.6%; in the assay on T-47D breast, 36.2%; in the assay on BT-549 breast, 32.9%; in the assay on MDA-MB-435 melanoma, 45.4%. The growth in the assay on SW-620 colon was 62%; in the assay on MCF7 breast, 46.4%; in the assay on HCT-116 colon, 38.6%; with HCC-2998 colon it was 28.1%; in the assay on KM12 colon it was 36.1%.
For `Clc1ccc2c(c1)N(c1ncnc3ccc(-c4cnc5[nH]ncc5c4)cc13)CC2`, the growth in the assay with SR leukemia was 24.3%; with RPMI-8226 leukemia it was 16.9%; in the assay with OVCAR-8 ovarian, 30%; with OVCAR-5 ovarian, 20.3%; in the assay with OVCAR-4 ovarian, 26.9%; in the assay on SK-OV-3 ovarian it was -1.55% (active). Further, the growth in the assay on OVCAR-3 ovarian was 24.5%; in the assay with HS 578T breast, -17% (active); with NCI/ADR-RES ovarian it was 40.4%; in the assay on T-47D breast, 0.466% (active); in the assay on BT-549 breast, 22.6%; with MDA-MB-435 melanoma, 31.1%. Further, the growth with SW-620 colon is 47.4%; in the assay with MCF7 breast it was 18.2%; in the assay with HCT-116 colon, 35.8%; in the assay with HCC-2998 colon, 36.6%; with KM12 colon it was 36.4%.
Regarding `COc1cc(-c2nc(SCCC(C)C)nc(Nc3ccccc3Cl)c2C#N)cc(OC)c1OC`, the growth was 102% with SR leukemia; 101% in the assay with RPMI-8226 leukemia; 101% in the assay on OVCAR-8 ovarian; 89.7% in the assay on OVCAR-5 ovarian; 90.2% with OVCAR-4 ovarian; 120% with SK-OV-3 ovarian. Further, the growth is 91.6% with IGROV1 ovarian; 105% in the assay with OVCAR-3 ovarian; 95.6% with HS 578T breast; 101% in the assay on NCI/ADR-RES ovarian; 81.5% in the assay on T-47D breast; 88.4% in the assay with BT-549 breast. Besides, the growth was 96.6% in the assay on MDA-MB-435 melanoma; 102% in the assay on SW-620 colon; 89.3% in the assay on HCT-116 colon; 109% with HCC-2998 colon; 96.3% in the assay on KM12 colon.
As for `CC1=Nc2cnc(Nc3ccc(OCCN4CCCC4)cc3)nc2Nc2ccccc21`, the growth in the assay with SR leukemia is 58.1%; in the assay on RPMI-8226 leukemia it was 78%; in the assay with OVCAR-8 ovarian, 80.6%; with OVCAR-5 ovarian, 74%; in the assay on OVCAR-4 ovarian, 62.9%; in the assay on SK-OV-3 ovarian, 43.8%. Besides, the growth with OVCAR-3 ovarian is 76.4%; in the assay with HS 578T breast it was 41.5%; in the assay on NCI/ADR-RES ovarian it was 82.7%; with T-47D breast, 61.1%; in the assay on BT-549 breast it was 88.2%; with MDA-MB-435 melanoma it was 72.2%. Besides, the growth in the assay on SW-620 colon is 68.4%; in the assay on MCF7 breast it was 75%; with HCT-116 colon, 73.6%; with HCC-2998 colon, 72.2%; in the assay with KM12 colon, 15.2%.
`COc1cccc(CNc2ncnc3c2ncn3C2OC(CO)C(O)C2O)c1O` (stereo not given): the growth in the assay on SR leukemia is -9.69% (active); in the assay on RPMI-8226 leukemia, -28.5% (active); in the assay on OVCAR-8 ovarian, 6.83% (active); with OVCAR-5 ovarian it was 9.68% (active); in the assay on OVCAR-4 ovarian it was 11.3%; in the assay on SK-OV-3 ovarian it was -61.5% (active). The growth is -0.409% (active) in the assay on OVCAR-3 ovarian; -27% (active) in the assay on HS 578T breast; 2.34% (active) in the assay on NCI/ADR-RES ovarian; 16.6% in the assay with T-47D breast; -9.05% (active) in the assay with BT-549 breast; 5.51% (active) with MDA-MB-435 melanoma. The growth was 6.4% (active) in the assay with SW-620 colon, 65.5% in the assay with MCF7 breast, 10.2% with HCT-116 colon and 36.6% in the assay on KM12 colon.
With `O=C1/C(=C\c2cn(-c3ccccc3)nc2-c2ccc(-c3cccs3)cc2)CCc2ccccc21`, the growth is 15.9% with SR leukemia; 52.2% with RPMI-8226 leukemia; 82.5% with OVCAR-8 ovarian; 94.9% in the assay with OVCAR-5 ovarian; 75.1% with OVCAR-4 ovarian; 86.7% in the assay with SK-OV-3 ovarian. The growth with OVCAR-3 ovarian was 47.3%; with HS 578T breast, 81.8%; in the assay on NCI/ADR-RES ovarian, 35.5%; in the assay on T-47D breast it was 66.4%; with BT-549 breast, 70%; in the assay with MDA-MB-435 melanoma it was -24.6% (active). Further, the growth was 41.9% in the assay on SW-620 colon; 38.3% in the assay on MCF7 breast; 43.7% in the assay with HCT-116 colon; 79.8% in the assay with HCC-2998 colon; 49.4% in the assay with KM12 colon.
On to `O=C(CSc1nc(-c2ccccc2)[nH]c1S(=O)(=O)c1ccccc1)NC1CC1`, for which the growth is 92.1% in the assay on SR leukemia; 90.1% with RPMI-8226 leukemia; 97.2% in the assay on OVCAR-8 ovarian; 109% in the assay on OVCAR-5 ovarian; 95% with OVCAR-4 ovarian; 13.4% in the assay with SK-OV-3 ovarian. Moreover, the growth is 107% with IGROV1 ovarian; 102% in the assay with OVCAR-3 ovarian; 99.2% in the assay on HS 578T breast; 83.1% with NCI/ADR-RES ovarian; 46.3% with T-47D breast; 105% with BT-549 breast. For the same compound, the growth in the assay on MDA-MB-435 melanoma was 108%; with SW-620 colon it was 104%; in the assay with HCT-116 colon, 94.2%; in the assay on HCC-2998 colon, 69%; with KM12 colon, 100%.
As to `CN1CCN(Cc2ccc(NC(=O)c3cncc(C#Cc4cnc(N)c5ccccc45)c3)cc2C(F)(F)F)CC1`, the growth in the assay on SR leukemia was 1.53% (active); in the assay with RPMI-8226 leukemia it was -42.8% (active); in the assay on OVCAR-8 ovarian, -82.5% (active); with OVCAR-5 ovarian it was -83.7% (active); in the assay with OVCAR-4 ovarian, -32.7% (active); with SK-OV-3 ovarian, -78.5% (active). For the same compound, the growth in the assay on IGROV1 ovarian is -69.8% (active); in the assay with OVCAR-3 ovarian, -87.6% (active); in the assay with HS 578T breast, -41.5% (active); in the assay on NCI/ADR-RES ovarian it was -65.7% (active); in the assay with T-47D breast, -60.6% (active); with BT-549 breast, 25.9%. The growth in the assay on MDA-MB-435 melanoma was -88.7% (active); in the assay on SW-620 colon it was -73.4% (active); in the assay on HCT-116 colon, -60.9% (active); with KM12 colon it was -86.6% (active).
